Assay results taken from PubChem BioAssay (EPA / NIEHS).
Inconclusive results are not listed. The source made the active and inactive calls. The calls were made as follows: active = hit-call score of the fitted dose curve at least 0.9, where 1 is the maximum; inconclusive = response in the unintended direction; inactive = score below 0.9.

Assay: NVS_GPCR_bNPY_NonSelective: NovaScreen (NVS) G Protein-Coupled Receptor Assay for bovine Neuropeptide Y (NPY) Receptor, Non-selective Binding (AID 2283245)
In short: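 Bovine hippocampal membranes incubated 1 hour with radioligand and test chemical. Bound ligand measured by filter-based scintillation counting. Single-concentration screen at 25 uM in duplicate, then concentration-response up to 50 uM.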

| SMILES | outcome | AC50 |
| --- | --- | --- |
| CO/C=C(/C(=O)OC)c1ccccc1COc1cccc(C(F)(F)F)n1 | inactive |  |
| CCCCCCCCCC[N+](C)(C)CCCCCCCCCC |  | 22.5 µM (active) |
